Assay results as given in PubChem BioAssay (NCI).
Compounds without any hit were thinned out: in the full panel of roughly 79,000, 15% have a hit. Active and inactive are the calls of the source. No stated cut-off is given here; in the data, active means growth inhibition above about 70%; inactive means the rest.

Tests used:
[1] = NCI Yeast Anticancer Drug Screen. Data for the rad50 strain (AID 155);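 further: 0% = growth of vehicle-only cultures of the same strain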; conditions: S. cerevisiae rad50 strain growth inhibition; at 50.0 µM; hits give high values
How it was run: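 Inhibition values express reduced yeast growth in compound-treated cultures relative to vehicle-treated controls.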

[2] = NCI Yeast Anticancer Drug Screen. Data for the mec2-1 strain (AID 157); conditions: S. cerevisiae mec2-1 strain, at 50.0 µM, hits give high values
How it was run: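 Mutant yeast (mec2-1) grown with compound; growth inhibition relative to vehicle control reported.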

[3] = NCI Yeast Anticancer Drug Screen. Data for the sgs1 mgt1 strain (AID 161);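 further: 0% = growth of cultures given vehicle only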; conditions: S. cerevisiae sgs1 mgt1 strain, at 50.0 µM, hits give high values
How it was run: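 Yeast cells carrying a defined DNA-repair defect were exposed to test compounds. Growth inhibition was measured relative to vehicle-treated controls.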

[4] = NCI Yeast Anticancer Drug Screen. Data for the cln2 rad14 strain (AID 165);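 further: 0% = growth equal to vehicle treated cultures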; conditions: S. cerevisiae cln2 rad14 strain, at 50.0 µM, hits give high values
How it was run: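 Readout is yeast growth inhibition versus vehicle-treated controls, using a strain with cln2 and rad14 alterations exposed to compound.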

[5] = NCI Yeast Anticancer Drug Screen. Data for the bub3 strain (AID 167); conditions: S. cerevisiae bub3 mutant strain, at 50.0 µM, hits give high values
How it was run: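 Steps: expose the mutant yeast strain to compound; grow alongside vehicle-treated cultures; measure growth; express inhibition against the vehicle cultures.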

[6] = NCI Yeast Anticancer Drug Screen. Data for the mlh1 rad18 strain (AID 175); conditions: S. cerevisiae mlh1 rad18 strain growth inhibition; at 50.0 µM; hits give high values
How it was run: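 Genetically defined yeast (DNA repair-deficient) exposed to compounds; growth inhibition determined relative to vehicle.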

Measured: growth inhibition

COC(=S)SSC(=S)NCCN(CCNC(=S)SSC(=S)OC)C(=S)SSC(=S)OC
inactive: [1] 2.05% | [2] 6.2% | [3] -2.65% | [4] -2.7% | [5] 7.8% | [6] 26.6%

Cc1cccc(C2=N/C(=C\c3c(O)ccc4ccccc34)C2=O)c1
inactive: [1] 6.55% | [2] 7.1% | [3] 0.9% | [4] 6.55% | [5] 10.9% | [6] -6.65%

COc1cc(C2SCC(=O)N2c2ccc(-n3c(-c4ccccc4)nc4ccccc4c3=O)cc2)cc(OC)c1OC (centres undefined)
inactive: [1] -17.3% | [2] -8.85% | [3] -4.4% | [4] -7.8% | [5] 8.05% | [6] 4.5%

O=C1CN(Cc2ccc(Cl)cc2)CC(=O)N2CCCN12
inactive: [1] 20.8% | [2] 8% | [3] 19.7% | [4] 18.2% | [5] 10.8% | [6] 16.4%

c1ccc(Cc2ncc(-c3ccccc3)cc2-c2ccccc2)cc1
inactive: [1] -19.4% | [2] -14.8% | [3] 3.1% | [4] 3.65% | [5] 7.3% | [6] 4.2%

CN(C)CCCNc1cc[n+](C)c2cccc([N+](=O)[O-])c12
inactive: [1] 27.1% | [2] 15.4% | [3] 31.4% | [4] 20.4% | [5] 13.8% | [6] 27.3%

Cc1cccc(Oc2ccc(C(F)(F)F)cc2[N+](=O)[O-])c1C
inactive: [1] -32.2% | [2] -2.15% | [3] 2.55% | [4] -45.4% | [5] 45.3% | [6] -15.2%

CC(C)(C)NC(=O)C12C3C4C1C1C2C3C41C(=O)NC(C)(C)C (centres undefined)
inactive: [1] -19.3% | [2] -9% | [3] -15.9% | [4] -39.7% | [5] -26.1% | [6] -19.5%

OC(CBr)c1cc(-c2ccccc2)nc2c(Cl)cc(Cl)cc12 (centres undefined)
inactive: [1] 31.9% | [2] -8.45% | [3] 33.6% | [4] -16.7% | [5] 11.8% | [6] 50.8%

CC1(C)COCN1COCCOCN1COCC1(C)C
inactive: [1] 10.2% | [2] -18% | [3] -1.55% | [4] 7.05% | [5] -25.9% | [6] -56.6%

O=C(O)/C=C\C(=O)Nc1ccccc1
inactive: [1] 10.2% | [2] 15.8% | [3] -16.1% | [4] -53.5% | [5] -3.25% | [6] 11.5%

NCCO
inactive: [1] -1% | [2] 1.15% | [3] -11.8% | [4] -3.6% | [5] 13.2% | [6] -18.9%

CC(C)(C)C(=O)/C=C/c1ccc(Oc2ccccc2)cc1
inactive: [1] 27.8% | [2] -28.7% | [3] 4.05% | [4] -15.6% | [5] -19.8% | [6] -20.8%

COC(=O)c1nc(N)nc(C(=O)OC)c1C(=O)c1cccc([N+](=O)[O-])c1
inactive: [1] -11.1% | [2] -19.4% | [3] -33.2% | [4] 30.6% | [5] -21.7% | [6] -16.8%

Cc1c(NC=O)c(=O)n(-c2ccccc2)n1C
inactive: [1] -10.8% | [2] -33% | [3] 32.9% | [4] 3.65% | [5] 14.4% | [6] 33.7%

COC(=O)C(C(=O)C(=O)Nc1ccc(C(F)(F)F)cc1[N+](=O)[O-])c1csc(-n2nc(-c3ccccc3)cc2-c2ccccc2)n1 (centres undefined)
inactive: [1] 19.9% | [2] 18.6% | [3] 42.5% | [4] -13.2% | [5] 23.4% | [6] 1.6%

CC(=O)CC(=O)Nc1ccc(NC(=O)CC(C)=O)cc1
inactive: [1] -13.5% | [2] -30.9% | [3] -21.1% | [4] -0.55% | [5] -23.5% | [6] -15.9%

N#Cc1nc(C2CCC2)oc1N
inactive: [1] 2.3% | [2] 5.85% | [3] -15.3% | [4] 18.6% | [5] 1.55% | [6] -41.5%

CC(=O)COC(C)=O
inactive: [1] 40.2% | [2] -15.6% | [3] 4.85% | [4] -5% | [5] 2.6% | [6] 12.6%

O=C1OC(c2ccc3c(c2)CCCC3)=C/C1=C/c1ccc2c(c1)OCO2
inactive: [1] -13.4% | [2] 4% | [3] 14.1% | [4] -25.1% | [5] 2.9% | [6] -15.9%

O=[P+](O)c1cc2c3ccccc3ccc2c2ccccc12
inactive: [1] -34.9% | [2] 11.8% | [3] 32% | [4] -12.3% | [5] 33% | [6] -0.55%

Fc1ccc(N=Cc2ccc(C=Nc3ccc(F)cc3)cc2)cc1
inactive: [1] 20.9% | [2] 30.1% | [3] 18.7% | [4] 10.2% | [5] 38% | [6] 27.2%

CCCC(C)C(C)O (centres undefined)
inactive: [1] -21.4% | [2] -45.6% | [3] 0.15% | [4] -11.1% | [5] -24.1% | [6] -14.8%

CCCCc1nc2c([nH]1)c(=O)n(C)c(=O)n2C
inactive: [1] 8.1% | [2] -10.9% | [3] 5.2% | [4] 4.85% | [5] -36.5% | [6] 4.25%

CCCc1c[nH]c(-c2ccc(-c3cc(CCC)c(C=O)[nH]3)s2)c1
inactive: [1] -44.8% | [2] -22.8% | [3] -35.9% | [4] -2.8% | [5] -28.9% | [6] -56.7%

OCC(O)C1OC(n2cnc3c(=S)nc[nH]c32)C(O)C1O (centres undefined)
inactive: [1] 2.85% | [2] -6.75% | [3] -3.8% | [4] -42.8% | [5] -6.5% | [6] -10.6%

O=S(=O)(O)c1cccc2c(O)cccc12
inactive: [1] -7.9% | [2] -2.9% | [3] 5.65% | [4] 34.9% | [5] 5.35% | [6] -32%

Cc1cc(Cl)ccc1-n1nc(C)c2c(N)nc(N)nc21
inactive: [1] 17.4% | [2] 6.5% | [3] 13.7% | [4] -1.55% | [5] 24.7% | [6] 23.1%

O=C(CCc1n[nH]c(=S)o1)Nc1ccccc1
inactive: [1] 18.4% | [2] 17.4% | [3] 30.4% | [4] 15.8% | [5] 14.1% | [6] 35.3%

Cc1cc2c(c3c1c(=O)c1ccccc1n3C)C=CC(C)(C)O2
inactive: [1] -5.05% | [2] -0.2% | [3] 9.95% | [4] 3.35% | [5] 14.4% | [6] -8.9%

CCOC(=O)/C(C(C)=O)=C1\C(=O)c2ccccc2-c2ccccc21
inactive: [1] 21.6% | [2] 3.5% | [3] 2.8% | [4] -19.2% | [5] 12.9% | [6] 12.5%

COc1ccc(C=O)c(NC(=O)C(C)(C)C)c1
inactive: [1] 37.4% | [2] 23.9% | [3] 9.8% | [4] 1.7% | [5] 23.2% | [6] -13.7%

Nc1ccc(N=Nc2ccc(N)cc2)cc1
inactive: [1] 12.7% | [2] 6.5% | [3] -13.7% | [4] -8.9% | [5] 11.2% | [6] 2.5%

CCc1cccc(CC)c1N1C(=O)C2C(C1=O)C1(Cl)C(Cl)=C(Cl)C2(Cl)C1(Cl)Cl (centres undefined)
inactive: [1] 37.4% | [2] 50.6% | [3] 65.4% | [5] 61%
active: [4] 74.2% | [6] 87.6%

OCCSC(SCCO)=C(SCCO)SCCO
inactive: [1] 9.85% | [2] -15.7% | [3] -1.55% | [4] -13.2% | [5] 1.35% | [6] 2.75%

CC(Oc1ccc(Br)cc1Br)C(=O)O (centres undefined)
inactive: [1] 4.1% | [2] -16.2% | [3] 1.2% | [4] 23.2% | [5] -14.5% | [6] 19.1%

CCCC(O)C(C)C(O)CC (centres undefined)
inactive: [1] -9.85% | [2] -30.4% | [3] -22.2% | [4] -3.45% | [5] 1.4% | [6] -1.45%

Cc1ccc(C(=O)Cc2ccccc2)cc1
inactive: [1] 8.05% | [2] 6.15% | [3] 4.85% | [4] 1.25% | [5] -1.85% | [6] 1.05%

CCOC(=O)C1CSC(c2ccccc2)=N1 (centres undefined)
inactive: [1] 8.75% | [2] -4.4% | [3] -2.35% | [4] -4.25% | [5] -8.35% | [6] 27.1%
